{"source": "PubChem BioAssay AID602366", "about": "(National Center for Advancing Translational Sciences (NCATS), 2012)", "note": "Inconclusive results are not listed. Activity calls are given as the source filed them. Calls come from the whole dose curve; as a rule, active = well fitted inhibition curve with a large enough effect; inconclusive = small, poorly fitted or top-dose-only effect; inactive = flat fitted curve, though single readings scatter.", "data": [{"assay": "qHTS Assay for Inhibitors of Bacillus subtilis Sfp phosphopantetheinyl transferase (PPTase): SAR in B subtilis HM489", "settings": "B. subtilis HM489 whole-cell Sfp-dependent phenotype; series mostly up to 114 µM", "description": "The covalent attachment of a phosphopantetheinyl (4'-PP) arm to a variety of synthases and other proteins is a key posttranslational protein modification. The 4'-PP is installed on the proteins post-translationally from coenzyme A (CoA) on a conserved serine residue by action of phosphopantetheinyl transferase (PPTase) enzymes. Phosphopantetheinylation is essential for synthase activity, and removal of the PPTase gene precludes natural product synthesis in microorganisms, or in the case of fatty acid biosynthesis, renders the organism unviable. PPTase enzymes belong to a distinct structural superfamily. Within bacteria, these enzymes are grouped into two classes based upon primary structure, the AcpS-Type and Sfp-Type PPTases.\nSfp-type PPTases, corresponding to an activator of surfactin production in Bacillus subtilis, are responsible for modifying type I polyketide and nonribosomal peptide synthases of prokaryotes. Sfp-type PPTases are responsible for the activation of a variety of pathogen-associated virulence factors. Among these compounds are toxins such as mycolactone from Mycobacterium ulcerans, siderophores such as vibriobactin from Vibrio cholerae or mycobactin from Mycobacterium tuberculosis, as well as the mycolic acids which form the waxy cell wall of Mycobacteria. The biosyntheses of these natural products are considered attractive targets for drug design.\nIn search of small molecule Sfp-PPTase inhibitors, a fluorescence quenching assay was developed for detection of Bacillus subtilis Sfp-PPTase enzymatic activity in a miniaturized high-throughput format. The consensus ybbr acceptor peptide […] was N-terminally labeled with Black Hole Quencher-2 (BHQ-2) and used in combination with rhodamine-labeled coenzyme A as a co-substrate.\nPhosphopantetheinyl transfer is a process essential to cellular viability and maintenance. Cellular permeable and stable compounds acting as PPTase inhibitors are anticipated to be antimicrobial agents in organisms with complimenting genotypes. […] This experiment evaluated a series of test compounds for antimicrobial activity with B. subtilis HM489 (genotype: acpS- and sfp+), a strain that contains a targeted lesion in the acpS locus and thus requires a functional Sfp gene product for viability. [Mootz HD, 2001] This strain is expected to be sensitized to cell-permeable Sfp inhibitors.\nNIH Chemical Genomics Center [NCGC]\nNIH Molecular Libraries Probe Centers Network [MLPCN]\nAssay Submitter (PI): Michale Burkart, University of California, San Diego\nBacillus subtilis HM489 is maintained on lysogeny broth (LB) solidified by the addition of 1.5% w/v agar. Single colonies were used to LB medium (2 mL) and shaken overnight at 30 deg C. In the morning, this culture (100 uL) was used to seed a fresh LB medium (10 mL) and was shaken at 30 deg C until the culture OD600 reached 0.5. This culture was diluted 1:100 in fresh LB medium to provide the inoculum below.\nBacterial susceptibility.\nLB medium (2 uL) is dispensed into wells of a sterile white 1536-well plate. Test compounds (23 nL) prepared as serial dilutions in DMSO are added to the plate by pintool transfer. Innoculum (2 uL) is added; the plates are covered with a vented Kalypsys assay lid and incubated at 30 deg C. After 5 h, Bac-Titer Glo (4 uL; Promega Corp, Madison, WI) is added to the plates. They are incubated 10 minutes at room temperature and then the luminescence detected in a ViewLux multimodal plate reader.", "values": [{"molecule": "FC(F)(F)c1cccc(N2CCN(C(=S)Nc3cc(C(F)(F)F)ccn3)CC2)c1", "Potency": "10.5 µM (active)"}, {"molecule": "Cc1ccnc(NC(=S)N2CC3CN(c4cccc(C(F)(F)F)c4)CC3C2)c1", "note": "(centres undefined)", "Potency": "5.27 µM (active)"}, {"molecule": "Cc1ccnc(NC(=S)N2CCN(c3cc(C(F)(F)F)cc(C(F)(F)F)c3)CC2)c1", "Potency": "11.8 µM (active)"}, {"molecule": "Cc1ccnc(NC(=S)N2CCN(c3cccc(N(C)C)c3)CC2)c1", "Potency": "46.9 µM (active)"}, {"molecule": "Cc1ccnc(NC(=S)N2CC3CN(c4ncc(C(F)(F)F)cc4Cl)CC3C2)c1", "note": "(centres undefined)", "Potency": "11.8 µM (active)"}, {"molecule": "COc1ccnc(NC(=S)N2CCN(c3cccc(Cl)c3Cl)CC2)c1", "Potency": "8.35 µM (active)"}, {"molecule": "Cc1cc(C)nc(NC(=S)N2CCN(c3ccc(Cl)c(Cl)c3)CC2)c1", "Potency": "26.4 µM (active)"}, {"molecule": "Cc1cc(C)nc(NC(=S)N2CCN(c3ccc(F)c(F)c3F)CC2)c1", "Potency": "21 µM (active)"}, {"molecule": "Cc1ccnc(NC(=S)N2CCCc3ccc(C(F)(F)F)cc32)c1", "Potency": "inactive"}, {"molecule": "Cc1cc(C)nc(NC(=S)N2CC3CN(c4ccc(Cl)cc4C(F)(F)F)CC3C2)c1", "note": "(centres undefined)", "Potency": "9.37 µM (active)"}, {"molecule": "Cc1cc(C)nc(NC(=S)N2CCN(c3ccc([N+](=O)[O-])cc3Cl)CC2)c1", "Potency": "18.7 µM (active)"}, {"molecule": "Cc1ccnc(NC(=S)N2CCCN(c3cccc(C(F)(F)F)c3)CC2)c1", "Potency": "4.18 µM (active)"}, {"molecule": "FC(F)(F)c1cc(N2CCN(C(=S)Nc3cc(Cl)ccn3)CC2)cc(C(F)(F)F)c1", "Potency": "4.18 µM (active)"}, {"molecule": "Cc1ccnc(NC(=S)N2CCN(c3cccc(C(F)(F)F)c3)CC2)c1", "Potency": "10.5 µM (active)"}, {"molecule": "Cc1ccnc(NC(=S)Nc2cccc(C(F)(F)F)c2)c1", "Potency": "10.5 µM (active)"}, {"molecule": "Cc1ccnc(NC(=S)N[C@@H]2CCN(c3cccc(C(F)(F)F)c3)C2)c1", "Potency": "29.6 µM (active)"}, {"molecule": "Cc1cc(C)nc(NC(=S)N2CCN(c3ccc(Cl)cc3Cl)CC2)c1", "Potency": "29.6 µM (active)"}, {"molecule": "COc1ccnc(NC(=S)N2CCN(c3ccc(Cl)cc3Cl)CC2)c1", "Potency": "10.5 µM (active)"}, {"molecule": "CSC(Cc1ccc(Cl)cc1)C(=O)Nc1ccc(Cl)cc1C(=O)O", "note": "(centres undefined)", "Potency": "26.4 µM (active)"}, {"molecule": "Cc1cc(C)nc(NC(=S)N2CCN(c3ncccc3C#N)CC2)c1", "Potency": "inactive"}, {"molecule": "S=C(Nc1cc(Cl)ccn1)N1CCN(c2cccc(Cl)c2Cl)CC1", "Potency": "8.35 µM (active)"}, {"molecule": "Cc1cc(C)nc(NC(=S)N2CCN(c3cc(Br)cc(C(F)(F)F)c3)CC2)c1", "Potency": "4.69 µM (active)"}, {"molecule": "COc1cccc(NC(=S)N2CCN(c3ccc(Cl)c(Cl)c3)CC2)n1", "Potency": "inactive"}, {"molecule": "COc1ccnc(NC(=S)N2CCN(c3ncc(C(F)(F)F)cc3Cl)CC2)c1", "Potency": "6.63 µM (active)"}]}]}
